The values below come from PubChem BioAssay (NCI).

Test [1] in a line: NCI Yeast Anticancer Drug Screen. Data for the rad50 strain (AID 155).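 Also: 0% = growth of vehicle-only cultures of the same strain.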 To be noted: S. cerevisiae rad50 strain growth inhibition; at 50.0 µM; hits give high values. Put shortly: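 Vehicle-treated cultures provide the reference for the growth inhibition reported for compound-exposed, repair-deficient yeast.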
A short description of test [2]: NCI Yeast Anticancer Drug Screen. Data for the mec2-1 strain (AID 157). To be noted: S. cerevisiae mec2-1 strain, at 50.0 µM, hits give high values. Put shortly:
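Each compound was tested on mec2-1 yeast, a strain altered in DNA damage repair or cell cycle control. Growth inhibition is reported relative to vehicle.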

Test [3] in a line: NCI Yeast Anticancer Drug Screen. Data for the sgs1 mgt1 strain (AID 161).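 Also: 0% = growth of cultures given vehicle only.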 To be noted: S. cerevisiae sgs1 mgt1 strain, at 50.0 µM, hits give high values. Summed up:
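Inhibition of yeast growth, normalised to vehicle-treated controls, is reported for a strain bearing genetic alterations in DNA damage repair.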

Test [4] is described as follows: NCI Yeast Anticancer Drug Screen. Data for the cln2 rad14 strain (AID 165).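 Also: 0% = growth equal to vehicle treated cultures.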 To be noted: S. cerevisiae cln2 rad14 strain, at 50.0 µM, hits give high values. Put shortly:
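Test compounds were added to cln2 rad14 yeast cultures; inhibition of growth was then determined by comparison with vehicle treatment.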

A short description of test [5]: NCI Yeast Anticancer Drug Screen. Data for the bub3 strain (AID 167). To be noted: S. cerevisiae bub3 mutant strain, at 50.0 µM, hits give high values. Put shortly: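 Mutant yeast screening strain plus compound; vehicle-treated cultures serve as the 0% inhibition reference.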
A short description of test [6]: NCI Yeast Anticancer Drug Screen. Data for the mlh1 rad18 strain (AID 175). To be noted: S. cerevisiae mlh1 rad18 strain growth inhibition; at 50.0 µM; hits give high values. Put shortly:
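Inhibition values reflect reduced growth of mutant yeast versus vehicle-treated controls following compound exposure; the mutations affect DNA damage repair.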

The panel holds about 79,000 compounds, 15% with a hit somewhere; the sample as a whole holds those more often. A number with no mark means an inactive call. Calls of active or inactive are those of the source. Rule as the data show it: active = growth inhibition above about 70%; inactive = the rest.

For `CC(C)(C)c1ccc(OCCOCCOc2ccc(C(C)(C)C)cc2S(N)(=O)=O)c(S(N)(=O)=O)c1`, the growth inhibition in test [1] was 0.35%; in test [2] it was -23.3%; in test [3], -19.8%; in test [4], 9.7%; in test [5] it was -3.5%; in test [6], -6.35%.

For the compound `CCOC(=O)C(C)(C)Oc1ccc2c(=O)cc(-c3ccc(Cl)cc3)oc2c1`, the growth inhibition in test [1] is -19.6%; in test [2], -20.1%; in test [3] it was -30.3%; in test [4], -14.5%; in test [5], -38.9%; in test [6] it was -29.4%.

With `OCC(O)C(O)C(O)c1nn(-c2ccccc2)c2nc3ccccc3nc12` (stereo not given), the growth inhibition is 3.6% in test [1]; 1.3% in test [2]; 3.4% in test [3]; 7.15% in test [4]; 11.3% in test [5]; 17.2% in test [6].

With `CN(C)C(=O)C(c1ccccc1)P(=O)(c1ccccc1)c1ccccc1` (stereo not given), the growth inhibition in test [1] was -7.9%; in test [2], -12.1%; in test [3], -0.9%; in test [4], -26.6%; in test [5] it was -21.2%; in test [6], -5.25%.

Turning to `c1ccc(NCc2nc3ccccc3[nH]2)cc1`, the growth inhibition is -1.6% in test [1]; -7.55% in test [2]; -10.4% in test [3]; 24.3% in test [4]; 7.6% in test [5]; 1.15% in test [6].

In the case of `CC12CCC3c4ccc(OC(=O)C56C=CC(=O)C5C5C=CC6CC5)cc4CCC3C1CCC2=O` (stereo not given), the growth inhibition in test [1] is 11.6%; in test [2] it was -16.8%; in test [3], -2.2%; in test [4], 16.1%; in test [5], -4.05%; in test [6], 0.05%.

Consider `CS(=O)(=O)Nc1ccc2ccccc2c1`, for which the growth inhibition in test [1] was -33.8%; in test [2], 18.8%; in test [3], -22.5%; in test [4], 5.1%; in test [5], -3.05%; in test [6] it was -3.7%.

`NC(N)=NC(=O)c1ccccc1`: the growth inhibition in test [1] was -26.4%; in test [2], -12.2%; in test [3], -9.55%; in test [4] it was -23.1%; in test [5] it was -0.55%; in test [6] it was 12.9%.

On to `Brc1ccc2nc(-c3ccccc3)c3ccccc3c2c1`, for which the growth inhibition was -13.7% in test [1]; -0.45% in test [2]; -2.35% in test [3]; -25.4% in test [4]; 14.8% in test [5]; -2.65% in test [6].

For the compound `CCNC(=O)NS(=O)(=O)c1ccc(Sc2ccc(C)cc2)nc1`, the growth inhibition in test [1] was -11.2%; in test [2], -7.3%; in test [3] it was -1.1%; in test [4] it was -20.5%; in test [5], 7.2%; in test [6], 0.7%.

In the case of `CCC(=O)c1cccc(-c2ccccc2)c1CC`, the growth inhibition in test [1] was 17.9%; in test [2], -7%; in test [3], 15.9%; in test [4], 4.05%; in test [5] it was -22.6%; in test [6] it was 12.9%.

As for `CCCSc1ncnc2c1ncn2COC(=O)NC`, the growth inhibition in test [1] was 15.1%; in test [2] it was -11.4%; in test [3] it was 5.2%; in test [4], 5.15%; in test [5], 11.3%; in test [6], -2.8%.

As for `C[N+]1(C)CCCC(c2ccccc2)(c2ccccc2)C(O)C1` (stereo not given), the growth inhibition in test [1] is 10.8%; in test [2], 7.15%; in test [3], 11.2%; in test [4] it was 23.4%; in test [5], -2.65%; in test [6], 11.9%.

On to `Cc1ccc(NC(=S)/N=C/c2c(O)[nH]c(=O)[nH]c2=O)c(C)c1`, for which the growth inhibition in test [1] was -9.4%; in test [2], -20.4%; in test [3], -15.8%; in test [4] it was -4.85%; in test [5], -24.5%; in test [6], 2.05%.

For `CC1OS(=O)(=O)CS(=O)(=O)OC1C` (stereo not given), the growth inhibition in test [1] is -50.1%; in test [2], -24.9%; in test [3], -12.8%; in test [4], -61.4%; in test [5], 4.8%; in test [6], -6.15%.

Regarding `CN1CCC(c2ccccc2)(C(O)(c2ccccc2)c2ccccc2)CC1`, the growth inhibition was 3.15% in test [1]; 1.25% in test [2]; -6% in test [3]; 12.1% in test [4]; 0.65% in test [5]; 12.7% in test [6].

As for `COc1ccc(-c2oc(/C=N/NC(N)=S)c([N+](=O)[O-])c2-c2ccc(OC)c(OC)c2)cc1OC`, the growth inhibition in test [1] was 44.6%; in test [2] it was 22.8%; in test [3] it was 44%; in test [4] it was 24.4%; in test [5] it was 28.9%; in test [6] it was 34.6%.

With `COc1ccc2ncc(COC(=O)NC3CCCCC3)c(COC(=O)NC3CCCCC3)c2c1`, the growth inhibition in test [1] was 36.9%; in test [2], -2.1%; in test [3] it was 24.4%; in test [4], -0.6%; in test [5], -4.25%; in test [6], 22.5%.

Consider `CN1CCCS/C1=C1/SC(=S)N(c2ccccc2)C1=O`, for which the growth inhibition in test [1] is -16.8%; in test [2], 13.8%; in test [3], -5.85%; in test [4], -5.75%; in test [5], -28.1%; in test [6] it was -17.4%.

Consider `CCCCCCCCCCCCCCCC(=O)NC(CCCCN)C(=O)NC(CCCCN)C(=O)OCC` (stereo not given), for which the growth inhibition in test [1] is 77.9% (active); in test [2], 97% (active); in test [3], 68.9%; in test [4] it was 94.5% (active); in test [5] it was 47.4%; in test [6], 65.5%.
